# E coli Lon inh: inhibitors of E. coli Lon protease. P0A9M0. purified E. coli Lon protease, fluorescence polarization. inhibition, % at 7.94 µM. hit rate 0.42% among 360,000. AID 602123; in the data active means inhibition above about 13%, passing the limit was not always enough;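 further: 0% = enzyme with probe and DMSO and 100% = no enzyme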
# EBV gp42 block: EBV gp42 inhibition. Q1HVG2. Fluorescence polarization binding assay, mP read-out. inhibition, % (tested at 21.74 µM). hit rate 0.42% among 220,000. AID 1085; in the data active means inhibition above about 50%
# GLD-1 TGE inh: GLD-1-TGE RNA interaction inhibition (C. elegans) | Q17339 | purified GLD-1 + fluorescein TGE RNA, fluorescence polarization | inhibition, % at 5.96 µM | hit rate 0.44% among 320,000 | AID 2280;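 active means percent inhibition above a per-plate cutoff, the plate mean of test compounds plus 3 SD, cut at about 30% in these data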;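 further: 0% = DMSO wells with GLD-1 and probe and 100% = wells lacking GLD-1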
# BCLXL inh: blocks human Bcl-xL binding to Bim BH3 peptide; GST-Bcl-xL / FITC-Bim BH3 peptide fluorescence polarization; inhibition, % at 10.9 µM; AID 2129; hit rate 0.7% among 320,000; Q07817;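 active means inhibition above the mean of all tested compounds plus 3 SD, cutoff set per campaign, cut at about 30% in these data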;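 further: 0% = DMSO wells and 100% = unlabeled Bim-BH3 peptide competitor; inhibitors lower millipolarization by displacing the labeled peptide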
# MEX-5 binding: C. elegans MEX-5 TCR-2 RNA binding activity; MEX-5/FITC-TCR2 RNA binding, fluorescence polarization; hits give low values; activity score (negative = inhibition of binding), % at 10 µM; AID 1832; hit rate 0.38% among 300,000; Q9XUB2;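 active means inhibition past about -25% in most replicates, and total fluorescence under double the plate's negative control median, limit read from the data; inconclusive means replicates evenly split on the limit, or fluorescence at least double controls; inactive means too little inhibition in most replicates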;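 further: 0% = DMSO and -100% = 5 µM competing unlabeled TCR2 RNA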
# Target sequence (Q9XUB2 whole entry, looked up): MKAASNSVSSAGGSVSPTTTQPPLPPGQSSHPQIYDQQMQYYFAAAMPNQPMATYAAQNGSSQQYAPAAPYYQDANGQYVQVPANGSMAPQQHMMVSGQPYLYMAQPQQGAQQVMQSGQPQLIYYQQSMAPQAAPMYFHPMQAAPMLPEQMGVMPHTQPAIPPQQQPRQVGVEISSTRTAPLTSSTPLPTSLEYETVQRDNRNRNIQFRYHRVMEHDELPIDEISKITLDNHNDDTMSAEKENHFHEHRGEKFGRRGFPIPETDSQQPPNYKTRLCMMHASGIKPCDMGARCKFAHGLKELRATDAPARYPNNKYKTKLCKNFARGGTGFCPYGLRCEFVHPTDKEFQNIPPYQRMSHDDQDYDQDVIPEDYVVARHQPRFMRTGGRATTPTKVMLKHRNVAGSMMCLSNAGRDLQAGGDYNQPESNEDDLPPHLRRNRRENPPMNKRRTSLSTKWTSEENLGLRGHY
# Numbers without * were called inactive; ? = inconclusive; / = not tested or not shown. An excerpt weighted towards active compounds, which were near 1.3% of everything screened.
SMILES,E coli Lon inh,EBV gp42 block,GLD-1 TGE inh,BCLXL inh,MEX-5 binding
CCc1nn(CC(=O)N2CC(C)CC(C)C2)c(=O)c2cccn12 (stereo unspecified),-13.4,/,-2.0,4.5,-2.3
COc1ccc(NC(=O)C2CCCN2S(=O)(=O)c2ccc3c(c2)C(C)(C)C(=O)N3C)cc1 (stereo unspecified),-0.5,/,/,/,/
O=C(OCCN1C(=O)c2ccccc2C1=O)c1cc(S(=O)(=O)N2CCOCC2)ccc1Cl,7.8,-5.8,5.7,1.7,-0.4
COc1ccccc1N1CCN(C(=O)CCCN2C(=O)c3cccc4cccc(c34)C2=O)CC1,10.7,6.5,4.9,12.0,-2.4
CN(CC(=O)Nc1ccccc1Cl)C1CCS(=O)(=O)C1 (stereo unspecified),3.4,/,2.9,36.1*,/
Cc1ccc(-c2[nH]c(=O)n3ccncc23)s1,2.4,28.0,27.9,58.5*,-7.7
CC1=CC(C#N)(C#N)C(C#N)(C#N)C(c2ccccc2)N1 (stereo unspecified),/,113.8*,118.9*,144.9*,-53.5*
Cc1ccccc1-n1c(SCC(=O)NC2CC2)nc2ccccc2c1=O,2.9,/,/,/,/
CC1(c2nnnn2Cc2ccccc2)CCC(=O)N1CC1CCCCC1 (stereo unspecified),-5.5,/,/,/,/
O=C1C=CC(=O)C(C2=C3C(=O)N(CCc4ccccc4)CC(=O)N3CCC2)=C1,/,-16.9,5.9,20.1,-47.3*
Clc1ccc(-c2nc3c4ccccc4ccn3c2Cc2ccccc2)cc1,-10.1,/,/,/,/
CCCCN1C(=O)C2Cc3c([nH]c4ccccc34)CN2C1=S (stereo unspecified),-67.2,51.9*,44.5*,-10.2,-27.9*
CCOC1(OCC)N=C(N)C2(C#N)C(c3ccc(NC(C)=O)cc3)C12C#N (stereo unspecified),-3.7,-0.7,15.4,25.1,-27.3*
O=C(NCCc1ccccc1)C(=O)c1c(-c2ccccc2)cc2ccccn12,-4.6,-13.8,-0.6,1.5,0.6
Cc1cccc(N=Nc2c(C)c(C#N)c(O)[nH]c2=O)c1,-17.0,-36.2,-9.2,-2.9,-1.1
O=S(=O)(c1ccccc1)C1CC1(c1ccccc1)c1ccccc1 (stereo unspecified),6.4,/,/,/,/
COC(=O)C1=C(C)N(Cc2ccccc2)C(=NCC(C)C)N[C@H]1c1ccccc1,/,/,30.8*,43.6*,?
Cc1ccccc1-c1nnc(CN2CCC(C)CC2)o1,1.2,/,37.2*,-0.3,-0.1
COc1cccc(C(=O)NN2CC(O)=C(c3nc(C)cs3)C2=N)c1,4.3,-12.7,6.2,-3.1,1.8
COC(=O)C1=C(C(=O)OC)C(C(=O)OC)C(C(=O)OC)C(C(=O)OC)(C(=O)OC)C(C(=O)OC)=C1C(=O)OC (stereo unspecified),-29.5,/,/,/,/
O=C(OCCN1C(=O)c2cccc3c(N4CCOCC4)ccc(c23)C1=O)c1cccc(Cl)c1,/,152.1*,81.3*,41.1*,?
Cc1noc(C)c1S(=O)(=O)NC1CCN(Cc2ccccc2)CC1,-3.2,1.9,9.4,34.7*,-33.7*
N#CC1=C(N)C(C#N)(C#N)C(c2cccnc2)C2CC(c3ccccc3)CC=C12 (stereo unspecified),18.1*,22.9,103.4*,110.0*,2.8
CCCS(=O)(=O)c1cn2cccc(N)c2c1S(=O)(=O)CCC,17.6,-2.6,85.9*,98.3*,-0.2
CC1(C)Cc2c(C#N)c(N)sc(=S)c2CS1,9.1,44.9,47.5*,57.0*,-9.8
SMILES,E coli Lon inh,EBV gp42 block,GLD-1 TGE inh,BCLXL inh,MEX-5 binding
Cc1ccc(C(=O)Nc2cccc3ccccc23)cc1,-8.2,/,6.0,-1.8,-2.0
COC(=O)c1ccccc1NCc1cc(=O)oc2cc(O)c(O)cc12,-10.4,/,-1.4,8.7,-28.1*
O=C(Nc1ccccc1F)C(=Cc1sc(N2CCOCC2)nc1-c1ccccc1)C(=O)Nc1ccccc1F,-20.3,61.6*,-23.9,9.7,-43.2*
O=C(CSc1n[nH]c(=O)[nH]c1=O)Nc1ccc(Br)cc1Br,-13.1,/,0.0,0.0,/
O=C(NCc1ccc(Cl)cc1)[C@@H]1CCCN1S(=O)(=O)c1ccc(Cl)cc1,-13.6,/,1.7,/,/
CCCCOC(=O)c1ccc(N=Nc2c(C)c(C#N)c(O)[nH]c2=O)cc1,5.8,-35.2,3.5,5.5,-63.4*
O=C1/C(=C\c2cccc(O)c2O)SC(=S)N1Cc1ccccc1,0.6,/,4.9,15.9,-1.4
COc1ccc2c(C=Nc3c(C)n(C)n(-c4ccccc4)c3=O)c(O)n(Cc3ccco3)c(=O)c2c1,-10.8,78.4*,19.3,-10.1,-13.4
N#C/C(=C\c1ccccc1[N+](=O)[O-])C(=O)NC1CCCCC1,15.3,-14.3,26.5,30.7*,0.4

# Assay outcomes as filed in PubChem.
